# Laboratory results reported in PMC7862700, “An all-to-all approach to the identification of sequence-specific readers for epigenetic DNA modifications on cytosine”.
# Key:
# Assay in all cases: DAPPL (digital affinity profiling via proximity ligation, sequencing); 10 mM Tris-HCl pH 7.5, 50 mM NaCl, 1 mM DTT, 4% glycerol, room temperature, 30 min; GST-TFs on glutathione beads, 16-mer random dsDNA library, 0.1% formaldehyde crosslink after washing; high values mean tight binding
# FLI1 = target: T1, FLI1 (Homo sapiens, UniProt Q01543 1-452); conditions: protein: recombinant; tags: N-terminal GST; dsDNA, one strand shown
# T1 sequence: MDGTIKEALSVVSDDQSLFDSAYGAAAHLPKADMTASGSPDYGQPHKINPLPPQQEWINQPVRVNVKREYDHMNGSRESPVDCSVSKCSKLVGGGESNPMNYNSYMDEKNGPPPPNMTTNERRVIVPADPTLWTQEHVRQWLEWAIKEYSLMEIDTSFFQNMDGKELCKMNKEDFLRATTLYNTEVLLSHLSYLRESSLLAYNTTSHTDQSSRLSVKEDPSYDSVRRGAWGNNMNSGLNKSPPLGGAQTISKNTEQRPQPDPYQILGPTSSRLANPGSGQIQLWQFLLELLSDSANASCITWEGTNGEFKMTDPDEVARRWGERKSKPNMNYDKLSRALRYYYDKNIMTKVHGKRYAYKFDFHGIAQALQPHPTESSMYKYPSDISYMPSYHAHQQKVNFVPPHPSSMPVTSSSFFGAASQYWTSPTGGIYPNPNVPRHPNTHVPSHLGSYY
# Method in brief: (§1)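 GST fusions of human transcription factors were expressed in yeast and captured with glutathione beads. Once given DNA barcodes and pooled alongside a tag-only sample, they were incubated for 30 min at room temperature with 200 nmole of a random double-stranded 16-mer DNA library in Tris/NaCl/DTT/glycerol buffer, then washed, crosslinked (0.1% formaldehyde), proximity-ligated, PCR-amplified and sequenced on an Illumina NextSeq500. The binding signal of each hexamer is its read frequency for a factor divided by its frequency for the tag-only sample.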
# ELK1 = target: T2, ELK1 (Homo sapiens, UniProt P19419 1-428); conditions: protein: recombinant; tags: N-terminal GST; dsDNA, one strand shown
# T2 sequence: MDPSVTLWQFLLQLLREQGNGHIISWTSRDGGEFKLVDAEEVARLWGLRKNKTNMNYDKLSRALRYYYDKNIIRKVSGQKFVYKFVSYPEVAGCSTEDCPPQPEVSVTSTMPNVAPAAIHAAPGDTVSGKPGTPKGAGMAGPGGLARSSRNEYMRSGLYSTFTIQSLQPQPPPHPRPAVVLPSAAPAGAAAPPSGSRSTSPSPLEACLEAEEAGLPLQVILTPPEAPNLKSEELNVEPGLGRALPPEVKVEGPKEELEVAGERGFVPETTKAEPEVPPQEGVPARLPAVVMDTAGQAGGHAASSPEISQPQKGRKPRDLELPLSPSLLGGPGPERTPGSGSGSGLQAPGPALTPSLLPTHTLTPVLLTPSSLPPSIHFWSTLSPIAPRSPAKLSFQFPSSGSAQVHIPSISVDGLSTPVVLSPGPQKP
# Method in brief: as §1
# GABPA = target: T3, GABPA (Homo sapiens, UniProt Q06546 1-454); conditions: protein: recombinant; tags: N-terminal GST; dsDNA, one strand shown
# T3 sequence: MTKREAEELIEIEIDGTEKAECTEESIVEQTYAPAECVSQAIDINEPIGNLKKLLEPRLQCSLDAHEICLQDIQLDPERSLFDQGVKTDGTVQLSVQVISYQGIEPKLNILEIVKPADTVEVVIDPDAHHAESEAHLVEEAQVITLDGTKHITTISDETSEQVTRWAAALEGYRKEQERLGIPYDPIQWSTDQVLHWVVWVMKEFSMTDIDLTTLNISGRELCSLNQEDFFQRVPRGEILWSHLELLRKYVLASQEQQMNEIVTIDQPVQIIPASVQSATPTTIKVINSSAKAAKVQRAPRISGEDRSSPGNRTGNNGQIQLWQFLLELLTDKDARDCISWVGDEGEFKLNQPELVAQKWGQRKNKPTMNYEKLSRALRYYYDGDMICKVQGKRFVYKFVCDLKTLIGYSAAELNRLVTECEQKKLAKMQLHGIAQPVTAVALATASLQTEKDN
# Method in brief: as §1
# ERG = target: T4, ERG (Homo sapiens, UniProt P11308 1-479); conditions: protein: recombinant; tags: N-terminal GST; dsDNA, one strand shown
# T4 sequence: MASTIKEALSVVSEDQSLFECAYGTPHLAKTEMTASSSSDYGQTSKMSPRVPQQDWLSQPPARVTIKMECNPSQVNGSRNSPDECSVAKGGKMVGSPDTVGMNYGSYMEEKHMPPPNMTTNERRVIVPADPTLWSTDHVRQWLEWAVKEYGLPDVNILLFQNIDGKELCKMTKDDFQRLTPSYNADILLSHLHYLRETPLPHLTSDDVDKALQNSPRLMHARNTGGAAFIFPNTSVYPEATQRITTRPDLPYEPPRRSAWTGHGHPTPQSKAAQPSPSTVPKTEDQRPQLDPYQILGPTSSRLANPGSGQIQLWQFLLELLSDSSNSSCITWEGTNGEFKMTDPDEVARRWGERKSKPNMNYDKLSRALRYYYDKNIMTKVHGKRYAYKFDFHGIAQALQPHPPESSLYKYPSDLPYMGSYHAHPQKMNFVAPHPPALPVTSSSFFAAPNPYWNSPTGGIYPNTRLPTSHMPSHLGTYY
# Method in brief: as §1
# ELF1 = ELF1 (Homo sapiens, UniProt P32519 1-619); conditions: protein: recombinant; tags: N-terminal GST; dsDNA, one strand shown
# Method in brief: as §1
# EHF = target: T5, EHF (Homo sapiens, UniProt Q9NZC4 1-300); conditions: protein: recombinant; tags: N-terminal GST; dsDNA, one strand shown
# T5 sequence: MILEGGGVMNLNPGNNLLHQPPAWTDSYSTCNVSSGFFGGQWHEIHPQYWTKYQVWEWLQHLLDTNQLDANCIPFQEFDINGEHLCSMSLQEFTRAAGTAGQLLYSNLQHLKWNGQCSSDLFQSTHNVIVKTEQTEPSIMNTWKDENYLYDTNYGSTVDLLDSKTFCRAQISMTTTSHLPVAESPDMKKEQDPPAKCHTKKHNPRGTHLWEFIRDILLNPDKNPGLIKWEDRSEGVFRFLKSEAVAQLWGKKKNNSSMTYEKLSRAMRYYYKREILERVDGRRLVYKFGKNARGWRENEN
# Method in brief: as §1
# SPI1 = SPI1 (Homo sapiens, UniProt P17947 1-270); conditions: protein: recombinant; tags: N-terminal GST; dsDNA, one strand shown
# Method in brief: as §1
# SPIB = SPIB (Homo sapiens, UniProt Q01892 1-262); conditions: protein: recombinant; tags: N-terminal GST; dsDNA, one strand shown
# Method in brief: as §1
# ELK3 = target: T6, ELK3 (Homo sapiens, UniProt P41970 1-407); conditions: protein: recombinant; tags: N-terminal GST; dsDNA, one strand shown
# T6 sequence: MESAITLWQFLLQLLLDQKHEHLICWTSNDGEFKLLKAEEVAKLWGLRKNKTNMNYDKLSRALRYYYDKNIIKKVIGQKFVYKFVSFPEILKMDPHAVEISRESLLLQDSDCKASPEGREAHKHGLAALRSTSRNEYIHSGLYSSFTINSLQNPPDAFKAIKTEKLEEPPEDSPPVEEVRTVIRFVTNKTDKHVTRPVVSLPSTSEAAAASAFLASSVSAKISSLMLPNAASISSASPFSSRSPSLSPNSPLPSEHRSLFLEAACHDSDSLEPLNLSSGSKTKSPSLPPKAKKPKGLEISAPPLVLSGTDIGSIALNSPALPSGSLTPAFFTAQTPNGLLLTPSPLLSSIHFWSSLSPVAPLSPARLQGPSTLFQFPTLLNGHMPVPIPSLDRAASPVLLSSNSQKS
# Method in brief: as §1
# FEV = target: T7, FEV (Homo sapiens, UniProt Q99581 1-238); conditions: protein: recombinant; tags: N-terminal GST; dsDNA, one strand shown
# T7 sequence: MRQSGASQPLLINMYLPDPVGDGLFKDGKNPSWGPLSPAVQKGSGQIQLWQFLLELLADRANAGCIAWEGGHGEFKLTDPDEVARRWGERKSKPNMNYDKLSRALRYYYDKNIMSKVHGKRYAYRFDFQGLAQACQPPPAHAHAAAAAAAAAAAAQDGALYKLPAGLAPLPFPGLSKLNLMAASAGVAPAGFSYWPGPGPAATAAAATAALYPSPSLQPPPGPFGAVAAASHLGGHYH
# Method in brief: as §1
# ETV5 = ETV5 (Homo sapiens, UniProt P41161 1-510); conditions: protein: recombinant; tags: N-terminal GST; dsDNA, one strand shown
# Method in brief: as §1
# HSF1 = HSF1 (Homo sapiens, UniProt Q00613 1-529); conditions: protein: recombinant; tags: N-terminal GST; chain copies: 3; dsDNA, one strand shown
# Method in brief: as §1
# SPIC = target: T8, SPIC (Homo sapiens, UniProt Q8N5J4 1-248); conditions: protein: recombinant; tags: N-terminal GST; dsDNA, one strand shown
# T8 sequence: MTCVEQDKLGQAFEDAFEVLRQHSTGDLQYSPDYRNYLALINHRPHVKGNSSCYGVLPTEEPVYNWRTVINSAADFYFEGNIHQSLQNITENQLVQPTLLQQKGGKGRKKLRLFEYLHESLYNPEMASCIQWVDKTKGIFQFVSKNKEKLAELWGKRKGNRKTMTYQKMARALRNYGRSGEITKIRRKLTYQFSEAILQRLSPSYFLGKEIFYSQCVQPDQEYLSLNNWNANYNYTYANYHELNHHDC
# Method in brief: as §1
# ELF4 = ELF4 (Homo sapiens, UniProt Q99607 1-663); conditions: protein: recombinant; tags: N-terminal GST; dsDNA, one strand shown
# Method in brief: as §1
# ELK4 = target: T9, ELK4 (Homo sapiens, UniProt P28324-2 1-405); conditions: protein: recombinant; tags: N-terminal GST; dsDNA, one strand shown
# T9 sequence: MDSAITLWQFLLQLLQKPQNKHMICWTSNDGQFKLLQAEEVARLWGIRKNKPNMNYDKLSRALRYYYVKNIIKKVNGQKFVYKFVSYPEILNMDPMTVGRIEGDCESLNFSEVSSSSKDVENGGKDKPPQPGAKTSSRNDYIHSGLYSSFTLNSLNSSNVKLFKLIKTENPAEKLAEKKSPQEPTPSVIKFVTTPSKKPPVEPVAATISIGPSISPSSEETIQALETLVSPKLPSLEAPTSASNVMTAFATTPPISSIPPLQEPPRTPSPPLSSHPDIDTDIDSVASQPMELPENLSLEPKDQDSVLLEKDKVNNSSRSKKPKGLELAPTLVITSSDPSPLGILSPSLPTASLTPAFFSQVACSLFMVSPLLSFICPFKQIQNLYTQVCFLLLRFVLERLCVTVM
# Method in brief: as §1
# ETV2 = target: T10, ETV2 (Homo sapiens, UniProt O00321 1-342); conditions: protein: recombinant; tags: N-terminal GST; dsDNA, one strand shown
# T10 sequence: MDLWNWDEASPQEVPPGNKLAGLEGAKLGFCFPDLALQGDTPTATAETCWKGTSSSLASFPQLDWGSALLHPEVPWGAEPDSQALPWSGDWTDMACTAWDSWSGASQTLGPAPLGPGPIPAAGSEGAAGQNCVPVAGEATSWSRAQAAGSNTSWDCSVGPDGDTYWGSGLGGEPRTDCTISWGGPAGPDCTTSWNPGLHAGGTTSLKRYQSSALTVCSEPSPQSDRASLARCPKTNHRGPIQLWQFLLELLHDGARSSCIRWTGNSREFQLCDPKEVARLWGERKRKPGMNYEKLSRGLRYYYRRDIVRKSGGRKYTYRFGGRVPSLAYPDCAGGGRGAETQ
# Method in brief: as §1
# ELF3 = target: T11, ELF3 (Homo sapiens, UniProt P78545 1-371); conditions: protein: recombinant; tags: N-terminal GST; dsDNA, one strand shown
# T11 sequence: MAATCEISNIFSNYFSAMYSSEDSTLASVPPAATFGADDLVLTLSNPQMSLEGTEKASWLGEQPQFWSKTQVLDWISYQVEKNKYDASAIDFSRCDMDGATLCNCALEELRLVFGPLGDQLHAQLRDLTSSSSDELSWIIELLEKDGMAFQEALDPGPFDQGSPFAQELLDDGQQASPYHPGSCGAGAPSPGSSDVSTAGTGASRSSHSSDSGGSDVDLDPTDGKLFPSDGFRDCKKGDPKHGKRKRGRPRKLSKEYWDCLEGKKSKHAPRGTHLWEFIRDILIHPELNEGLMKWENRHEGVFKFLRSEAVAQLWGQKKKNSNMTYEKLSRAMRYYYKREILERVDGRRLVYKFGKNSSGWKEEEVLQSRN
# Method in brief: as §1
# CRX = CRX (Homo sapiens, UniProt O43186 1-299); conditions: protein: recombinant; tags: N-terminal GST; dsDNA, one strand shown
# Method in brief: as §1
# ETV1 = ETV1 (Homo sapiens, UniProt P50549 1-477); conditions: protein: recombinant; tags: N-terminal GST; dsDNA, one strand shown
# Method in brief: as §1
# Sequence of HSF1 (Q00613 whole entry): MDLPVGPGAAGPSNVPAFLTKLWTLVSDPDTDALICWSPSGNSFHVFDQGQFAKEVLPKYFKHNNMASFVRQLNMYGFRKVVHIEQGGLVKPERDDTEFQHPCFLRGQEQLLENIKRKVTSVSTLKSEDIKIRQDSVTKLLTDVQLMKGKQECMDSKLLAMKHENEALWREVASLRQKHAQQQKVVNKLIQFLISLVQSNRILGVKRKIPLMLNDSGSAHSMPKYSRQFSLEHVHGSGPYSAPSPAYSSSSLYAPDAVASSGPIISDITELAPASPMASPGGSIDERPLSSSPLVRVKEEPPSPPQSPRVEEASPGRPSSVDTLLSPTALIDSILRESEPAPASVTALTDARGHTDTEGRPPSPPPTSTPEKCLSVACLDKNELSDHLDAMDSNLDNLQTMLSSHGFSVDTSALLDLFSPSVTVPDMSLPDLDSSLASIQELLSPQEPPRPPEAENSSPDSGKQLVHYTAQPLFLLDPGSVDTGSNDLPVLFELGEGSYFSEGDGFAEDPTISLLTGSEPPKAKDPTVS
# Sequence of ELF1 (P32519 whole entry): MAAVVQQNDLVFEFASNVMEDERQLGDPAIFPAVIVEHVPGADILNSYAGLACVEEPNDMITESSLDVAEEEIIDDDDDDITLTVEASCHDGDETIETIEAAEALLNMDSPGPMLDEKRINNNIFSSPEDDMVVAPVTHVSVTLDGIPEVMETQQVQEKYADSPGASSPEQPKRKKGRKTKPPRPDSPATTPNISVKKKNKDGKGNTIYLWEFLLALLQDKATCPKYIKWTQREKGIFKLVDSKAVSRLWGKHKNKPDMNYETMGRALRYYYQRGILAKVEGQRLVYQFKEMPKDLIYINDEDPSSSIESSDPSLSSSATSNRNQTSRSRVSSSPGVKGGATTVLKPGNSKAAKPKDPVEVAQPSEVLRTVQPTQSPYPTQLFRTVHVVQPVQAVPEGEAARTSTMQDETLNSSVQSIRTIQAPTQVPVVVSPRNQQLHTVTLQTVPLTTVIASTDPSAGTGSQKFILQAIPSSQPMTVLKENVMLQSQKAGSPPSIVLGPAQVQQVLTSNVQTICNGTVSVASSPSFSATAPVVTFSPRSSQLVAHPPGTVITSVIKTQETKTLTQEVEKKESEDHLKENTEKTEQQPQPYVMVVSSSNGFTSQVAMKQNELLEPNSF
# Sequence of ELF4 (Q99607 whole entry): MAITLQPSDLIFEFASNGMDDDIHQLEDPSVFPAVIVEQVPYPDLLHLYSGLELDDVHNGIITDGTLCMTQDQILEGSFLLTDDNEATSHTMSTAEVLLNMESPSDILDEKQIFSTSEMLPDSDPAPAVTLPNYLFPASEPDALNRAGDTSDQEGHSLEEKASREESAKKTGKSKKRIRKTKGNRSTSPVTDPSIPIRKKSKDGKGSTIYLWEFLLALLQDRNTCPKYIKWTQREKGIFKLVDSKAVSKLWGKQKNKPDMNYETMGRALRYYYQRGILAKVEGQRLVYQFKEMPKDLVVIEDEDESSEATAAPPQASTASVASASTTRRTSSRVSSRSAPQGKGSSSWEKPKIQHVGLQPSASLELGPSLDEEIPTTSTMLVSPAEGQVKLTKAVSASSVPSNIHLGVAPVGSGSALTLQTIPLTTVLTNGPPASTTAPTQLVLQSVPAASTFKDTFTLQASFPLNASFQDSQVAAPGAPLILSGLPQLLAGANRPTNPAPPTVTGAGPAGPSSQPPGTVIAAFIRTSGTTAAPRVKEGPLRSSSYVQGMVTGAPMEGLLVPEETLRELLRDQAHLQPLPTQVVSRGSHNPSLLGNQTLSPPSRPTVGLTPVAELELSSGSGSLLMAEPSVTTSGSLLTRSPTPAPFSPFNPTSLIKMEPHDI
# Sequence of ETV5 (P41161 whole entry): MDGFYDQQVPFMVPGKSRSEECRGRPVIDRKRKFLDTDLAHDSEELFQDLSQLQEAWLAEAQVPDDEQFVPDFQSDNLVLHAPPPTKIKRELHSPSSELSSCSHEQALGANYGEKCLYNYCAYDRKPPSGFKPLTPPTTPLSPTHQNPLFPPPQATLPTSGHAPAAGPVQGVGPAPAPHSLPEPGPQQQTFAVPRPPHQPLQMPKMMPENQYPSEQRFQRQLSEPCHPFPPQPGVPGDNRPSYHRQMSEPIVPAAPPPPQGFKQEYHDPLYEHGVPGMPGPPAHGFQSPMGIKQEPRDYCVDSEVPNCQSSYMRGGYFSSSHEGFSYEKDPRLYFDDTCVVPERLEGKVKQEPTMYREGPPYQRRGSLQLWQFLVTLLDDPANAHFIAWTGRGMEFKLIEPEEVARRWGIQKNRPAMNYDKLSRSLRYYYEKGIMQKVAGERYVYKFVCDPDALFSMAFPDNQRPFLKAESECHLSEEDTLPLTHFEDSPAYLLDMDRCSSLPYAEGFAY
# Sequence of CRX (O43186 whole entry): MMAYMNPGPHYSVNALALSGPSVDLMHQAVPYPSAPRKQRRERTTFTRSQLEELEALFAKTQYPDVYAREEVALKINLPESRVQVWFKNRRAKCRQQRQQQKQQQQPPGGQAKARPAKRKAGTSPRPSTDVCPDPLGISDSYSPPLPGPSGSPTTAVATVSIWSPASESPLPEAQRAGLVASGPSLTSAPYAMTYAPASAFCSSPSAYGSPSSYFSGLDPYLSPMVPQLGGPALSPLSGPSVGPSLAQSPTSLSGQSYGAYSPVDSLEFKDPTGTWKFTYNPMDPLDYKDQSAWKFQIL
# Sequence of ETV1 (P50549 whole entry): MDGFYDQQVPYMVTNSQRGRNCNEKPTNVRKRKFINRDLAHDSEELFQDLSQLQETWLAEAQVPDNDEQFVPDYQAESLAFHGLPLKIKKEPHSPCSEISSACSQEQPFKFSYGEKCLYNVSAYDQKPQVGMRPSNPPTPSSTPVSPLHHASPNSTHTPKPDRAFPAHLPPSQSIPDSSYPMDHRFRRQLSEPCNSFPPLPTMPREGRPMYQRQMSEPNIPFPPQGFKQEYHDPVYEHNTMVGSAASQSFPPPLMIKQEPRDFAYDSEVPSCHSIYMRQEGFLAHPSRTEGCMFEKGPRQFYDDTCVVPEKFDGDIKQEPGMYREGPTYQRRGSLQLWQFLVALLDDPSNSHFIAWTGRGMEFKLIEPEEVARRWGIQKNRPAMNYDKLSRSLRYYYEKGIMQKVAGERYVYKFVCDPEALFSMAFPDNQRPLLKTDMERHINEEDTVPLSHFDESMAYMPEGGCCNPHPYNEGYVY
# Sequence of SPIB (Q01892 whole entry): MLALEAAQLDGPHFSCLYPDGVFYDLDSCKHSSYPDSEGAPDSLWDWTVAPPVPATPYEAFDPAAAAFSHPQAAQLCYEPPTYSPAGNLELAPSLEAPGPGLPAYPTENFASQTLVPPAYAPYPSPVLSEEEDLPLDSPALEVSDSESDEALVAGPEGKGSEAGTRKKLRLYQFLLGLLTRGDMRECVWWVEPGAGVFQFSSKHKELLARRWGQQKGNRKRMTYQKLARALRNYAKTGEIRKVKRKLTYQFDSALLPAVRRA
sequence,measurement,setting,value
TTCAGC,binding signal,FLI1,"1.27 fold enrichment (6-mer frequency, TF over GST control)"
same,binding signal,ELK1,"1.2 fold enrichment (6-mer frequency, TF over GST control)"
same,binding signal,GABPA,"1.26 fold enrichment (6-mer frequency, TF over GST control)"
same,binding signal,ERG,"1.24 fold enrichment (6-mer frequency, TF over GST control)"
same,binding signal,ELF1,"1.23 fold enrichment (6-mer frequency, TF over GST control)"
same,binding signal,EHF,"1.25 fold enrichment (6-mer frequency, TF over GST control)"
same,binding signal,SPI1,"1.18 fold enrichment (6-mer frequency, TF over GST control)"
same,binding signal,SPIB,"1.18 fold enrichment (6-mer frequency, TF over GST control)"
same,binding signal,ELK3,"1.27 fold enrichment (6-mer frequency, TF over GST control)"
same,binding signal,FEV,"1.25 fold enrichment (6-mer frequency, TF over GST control)"
same,binding signal,ETV5,"1.22 fold enrichment (6-mer frequency, TF over GST control)"
same,binding signal,HSF1,"1.04 fold enrichment (6-mer frequency, TF over GST control)"
same,binding signal,SPIC,"1.16 fold enrichment (6-mer frequency, TF over GST control)"
same,binding signal,ELF4,"1.28 fold enrichment (6-mer frequency, TF over GST control)"
same,binding signal,ELK4,"1.23 fold enrichment (6-mer frequency, TF over GST control)"
same,binding signal,ETV2,"1.14 fold enrichment (6-mer frequency, TF over GST control)"
same,binding signal,ELF3,"1.27 fold enrichment (6-mer frequency, TF over GST control)"
same,binding signal,CRX,"1.19 fold enrichment (6-mer frequency, TF over GST control)"
same,binding signal,ETV1,"1.3 fold enrichment (6-mer frequency, TF over GST control)"
